Screening results as filed in PubChem.
Rows were chosen to be rich in hits. Some 4.2% of all compounds tested hit in one or more screens of this group.
Wnt act – activates Wnt/beta-catenin signaling in a reporter cell assay; actives 1.2% (n = 300,000); activator, plate reader; activation, % at 9.35 µM; in the data active = activation above about 30%, passing the limit was not always enough; inconclusive = no clear call, values can overlap the other calls;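 also: 0% = neutral control wells and 100% = positive control wells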
hcDAF12 agonist – activators of H. contortus DAF-12 nuclear receptor | HEK293 hcDAF-12 lit1-tk-luc reporter, luminescence; 0% DMSO, 100% Δ7-dafachronic acid | activation, % at 6.8 µM | actives 1.4% (n = 370,000) | AID 652067;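 active = activation above the mean of all tested compounds plus 3 SD, cut at about 5.5% in these data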;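 also: 100% = response to 3 µM Δ7-dafachronic acid high control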
hgDAF12 agonist – activates the H. glycines DAF-12 receptor ligand-binding domain. HEK293 GAL4-hgDAF12 UAS-luciferase reporter, agonist luminescence; normalized to butyrate control. activation, % at 6.8 µM. actives 1.8% (n = 370,000). AID 687014;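 active = activation above a cutoff set at the mean of all screened compounds plus 3 SD, cut at about 10% in these data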;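 also: 0% = DMSO wells and 100% = sodium butyrate wells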
ssDAF12 agonist – activators of S. stercoralis DAF-12 nuclear receptor. activation, % at 6.8 µM. HEK293 ssDAF-12/GRIP1 lit1-tk-luc reporter, luminescence; % of 3 µM dafachronic acid response. actives 1% (n = 370,000);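 active = activation above the mean over all tested compounds plus 3 SD, cut at about 0.9% in these data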;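 also: 0% = DMSO-only wells and 100% = 3 µM delta7-dafachronic acid wells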
esBAF inh – inhibitors of esBAF chromatin remodeling in mouse ES cells. Bmi1-luciferase knock-in reporter, 24 h; 100% = twice the neutral-well signal. reporter increase, % at 12.5 µM. actives 2% (n = 350,000). AID 602393; in the data active = activation above about 40%; inconclusive = no clear call, values can overlap the other calls;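 also: 0% = median of the plate's neutral control wells and 100% = double that signal; a rise in the Bmi1 reporter signal indicates esBAF inhibition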
DAX1 inh – inhibitors of DAX1 repression of SF-1 activated StAR promoter; HEK293T StAR-luciferase reporter, SF-1/DAX-1 repression relief; inhibition, % at 6.8 µM; actives 1.1% (n = 370,000);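 active = inhibition above the mean over all tested compounds plus 3 SD, cut at about 3.6% in these data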;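 also: 0% = DAX-1 cells with DMSO and 100% = cells lacking DAX-1 with DMSO; higher inhibition means more luminescence from relief of DAX-1 repression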
The depositor's hits bear a star; ? = inconclusive; . = not tested or not shown.

SMILES | Wnt act | hcDAF12 agonist | hgDAF12 agonist | ssDAF12 agonist | esBAF inh | DAX1 inh
O=C(c1ccccc1)c1ccc(-c2ccc(O)cc2)cc1 | 35* | -1 | 5 | 0 | 76* | 1
CC(=O)Nc1cccc(NC(=O)c2cc3ccccc3o2)c1 | 51* | 2 | 8 | 1 | . | 2
COc1ccc(-c2nc3c4ccccc4ccn3c2Cc2ccc(C)cc2)cc1OC | -3 | 6.3* | 3 | 0 | 5 | -2
O=C(Nc1ccc2c(c1)[C@@H]1C[C@H](CC(=O)N3CCc4ccccc4C3)O[C@@H](CO)[C@@H]1O2)C1CCC1 | . | . | . | . | 5 | .
Cc1ccc(C(=O)NNC(=O)c2cccc(C)c2)cc1 | . | -1 | 11* | -1 | 41* | 1
COc1cccc(NC(=O)c2nnn(CCc3ccccc3)c2N)c1 | 18 | 0 | 9 | -1 | 78* | 0
C[C@H](O)C#Cc1cnc2c(c1)C(=O)N([C@H](C)CO)C[C@@H](C)[C@@H](CN(C)C(=O)c1ccncc1)O2 | . | . | . | . | 8 | .
COc1cc(NC(=O)c2ccc3snnc3c2)cc(OC)c1 | 23 | -1 | 4 | -1 | 47* | 0
C[C@@H]1CN([C@@H](C)CO)C(=O)c2cc(-c3cccnc3)cnc2O[C@@H]1CN(C)C(=O)C1CCC1 | . | . | . | . | -3 | .
CC(=O)c1ccc(OCc2cc(C(=O)NC3CCCCC3)no2)cc1 | 32* | 1 | 7 | 0 | . | 3.6*
CS(=O)(=O)c1ccc(Cl)c(NC(=O)CN2CCCC2c2ccc3c(c2)OCCCO3)c1 (stereo unspecified) | -1 | -1 | 11* | -1 | -14 | -3
O/N=C/c1ccc2cccc(O)c2n1 | 3 | 0 | 3 | -1 | 4 | 0
Cc1nn(Cc2cccc(F)c2)c(C)c1NC(=O)c1ccc(COc2ccccc2Cl)cc1 | 4 | -4 | -6 | -3 | 5 | -1
CN(C)C1=NCCN1CCCC1CCCC1 | -1 | -1 | 0 | -1 | 0 | 0
O=C(Nc1ccc2c(c1)OCO2)c1ccc(CO)cc1 | 48* | 3 | 8 | 0 | 38 | 4.2*
CN1C(=O)c2cc(NC(=O)c3cccc(C(F)(F)F)c3)ccc2OC[C@@H]2O[C@H](CC(=O)NCCN3CCCC3)CC[C@@H]21 | . | . | . | . | 5 | .
O=C(Nc1ccc(CN2CCOCC2)cc1)c1ccc2ccccc2c1 | 2 | 2 | 13* | 0 | 61* | 2
O=C(NCC1CCCCC1)[C@H]1[C@H](CO)[C@H]2Cn3c(ccc(C4=CCCC4)c3=O)[C@@H]1N2C(=O)CC1CC1 | . | . | . | . | -1 | .
Cc1noc(C)c1S(=O)(=O)Nc1ccc2c(c1)C(=O)N([C@H](C)CO)C[C@@H](C)[C@@H](CN(C)C(=O)NC1CCCCC1)OCCCC[C@@H](C)O2 | . | . | . | . | 11 | .
C[C@@H]1CCCCO[C@H](CN(C)C(=O)NC2CCCCC2)[C@H](C)CN([C@H](C)CO)C(=O)c2cc(NS(=O)(=O)c3cccs3)ccc2O1 | . | . | . | . | 5 | .
Cc1ccc(S(=O)(=O)N(C)C[C@H]2Oc3ccc(NS(=O)(=O)c4ccccc4)cc3C(=O)N([C@H](C)CO)C[C@@H]2C)cc1 | . | . | . | . | -1 | .
O=C(C[C@H]1C[C@H]2c3cc(NC(=O)NC4CCCCC4)ccc3O[C@H]2[C@H](CO)O1)NCc1ccccc1 | . | . | . | . | 8 | .
Cc1cccc(-c2nc(C#N)c(N3CCCCCC3)o2)c1 | . | -1 | 4 | -1 | 73* | 1
CCCc1cn(CC[C@@H]2CC[C@@H](NC(=O)CCN3CCCCC3)[C@@H](CO)O2)nn1 | . | . | . | . | 2 | .
N/C(Cc1ccc(Cl)cc1Cl)=N\OC(=O)Cc1cccs1 | 12 | 3 | 3 | -1 | 26 | 0
SMILES | Wnt act | hcDAF12 agonist | hgDAF12 agonist | ssDAF12 agonist | esBAF inh | DAX1 inh
O=C(C[C@@H]1CC[C@@H](NC(=O)Nc2ccccc2F)[C@@H](CO)O1)NCc1ccc(Cl)cc1 | . | . | . | . | -4 | .
O=C(Nc1cccc(Cl)c1)N1CCN(Cc2ccccc2)CC1 | 7 | 3 | 10 | 0 | 74* | 3
COCC(=O)N1[C@H](CN(C)C(=O)c2ccncc2)[C@@H](c2ccccc2)[C@@H]1CO | . | . | . | . | -4 | .
CCC(C)NC(=O)c1cc(CC(C)C)on1 (stereo unspecified) | 10 | 2 | 4 | -1 | 54* | 1
CC(=O)Nc1ccccc1C(=O)C(=O)Nc1ccc(Cl)cc1 | 0 | 1 | 5 | 0 | . | 0
CC(C)CC#Cc1cnc2c(c1)C(=O)N([C@@H](C)CO)C[C@@H](C)[C@H](CN(C)Cc1ccccc1F)O2 | . | . | . | . | -4 | .
COc1ccc(C(CCN2CCOCC2)c2c(O)cc(OC)cc2OC)cc1 (stereo unspecified) | -1 | -1 | 1 | -1 | -4 | 0
COn1c(-c2ccc(Cl)cc2)nc2ccc(Cl)cc21 | 57* | 2 | 9 | -1 | 5 | 0
Cc1cc(C(=O)NC(=S)Nc2cccc(NC(=O)C(C)C)c2)ccc1[N+](=O)[O-] | 10 | -4 | 1 | -1 | 49* | 0
CO[C@H]1CN(C)C(=O)c2cc(NS(C)(=O)=O)ccc2OC[C@@H](C)N(CC2CCOCC2)C[C@H]1C | . | . | . | . | -1 | .
Cc1nn(CCOc2ccccc2)c(=O)n1-c1c(F)cccc1F | 60* | 2 | 11* | -1 | ? | 2
COc1cccc(S(=O)(=O)Nc2ccc3c(c2)C(=O)N(C)C[C@H](OC)[C@H](C)CN[C@H](C)CO3)c1 | . | . | . | . | 6 | .
COc1ccc(NC(=O)Nc2ccc3c(c2)CC(=O)N([C@H](C)CO)C[C@@H](C)[C@@H](CN(C)C(=O)Nc2ccc(F)cc2)O3)cc1 | . | . | . | . | -3 | .
O=c1[nH]c(-c2ccccc2)nnc1-c1ccccc1 | 32* | 1 | 5 | -1 | 25 | 1
Cc1ccccc1NS(=O)(=O)c1nnc(NC(=O)c2ccccc2C)s1 | 0 | 6.2* | 0 | 0 | -7 | 1
COc1ccc(C/C(C)=N/NC(=S)Nc2ccccc2)cc1 | 5 | 2 | 9 | 0 | 60* | 1
O=C(C[C@@H]1CC[C@H]2[C@@H](COC[C@@H](O)CN2Cc2ccncc2)O1)NCC1CC1 | . | . | . | . | -3 | .
CCOC(=O)CC1=NN(c2ccccc2)C(=O)C1 | -1 | -1 | 1 | -1 | . | -1
O=C(COc1ccc(Br)cc1)NCc1cn2ccccc2n1 | -2 | -2 | 5 | 0 | . | 0
COc1ccc(-n2nc(C(=O)NCC(=O)N3CCN(c4ccccn4)CC3)c3ccccc3c2=O)cc1Cl | 2 | -2 | -1 | -1 | . | 1
COc1ccc(/C=C/C(=O)Oc2cccc(/C=N/NC(=O)c3cccc(F)c3)c2)cc1 | . | 0 | 5 | 0 | 45* | 0
Cc1oc2cc3c(C(=O)N4CCCCC4)c(C)oc3cc2c1C(=O)N1CCCCC1 | . | -1 | -4 | -2 | 149* | -2
NC(=O)NC(=O)COC(=O)c1ccc2noc(-c3ccccc3)c2c1 | 1 | 2 | 12* | 0 | 68* | 1
